According to PubChem BioAssay AID1159580 (chemical genetic matrix, 2015):
In all, about 5,500 compounds went through this assay and about 2,000 (36%) were called active. Another 18% or so got no clear call; they are omitted. No stated cut-off is given here; in the data, active means normalized growth mostly below about 0.91 (no sharp cut-off); inconclusive means no clear call, values can overlap the other calls; inactive means mostly above about 0.92. The list shows a part of the results.

Assay: chemical genetic growth profiling, strain panel (AID 1159580);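 further: tested at 20 µM; growth read once vehicle control cultures reached saturation at 30 °C; 1 = growth at the plate median or of vehicle wells; lower values mean less growth of the strain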
Conditions: growth OD

Measured: normalized growth

C[C@H](N)[C@H](O)c1ccc(O)c(O)c1
inactive: S. cerevisiae deletion strains, locus YJR066W, strain TOR1, active compounds read low 0.948 | S. cerevisiae deletion strains, locus YJR075W, strain HOC1, active compounds read low 0.993 | S. cerevisiae deletion strains, locus YKL009W, strain mrt4, active compounds read low 0.994 | S. cerevisiae deletion strains, locus YKL068W, active compounds read low 0.986 | S. cerevisiae deletion strains, locus YKL085W, strain MDH1 (second series), active compounds read low 0.983 | S. cerevisiae deletion strains, locus YKL085W, strain MDH1, active compounds read low 0.983 | S. cerevisiae deletion strains, locus YKL160W, strain elf1, active compounds read low 0.981 | S. cerevisiae deletion strains, locus YKR001C, strain vps1, active compounds read low 0.978 | S. cerevisiae deletion strains, locus YKR026C, strain gcn3, active compounds read low 1 | S. cerevisiae deletion strains, locus YKR091W, strain srl3, active compounds read low 0.998 | S. cerevisiae deletion strains, locus YLL001W, strain dnm1, active compounds read low 0.954 | S. cerevisiae deletion strains, locus YLL026W, active compounds read low 1.01 | S. cerevisiae deletion strains, locus YLL041C, strain sdh2, active compounds read low 1.01 | S. cerevisiae deletion strains, locus YLR027C, strain aat2, active compounds read low 1.01 | S. cerevisiae deletion strains, locus YLR039C, strain RIC1, active compounds read low 0.959 | S. cerevisiae deletion strains, locus YLR058C, strain SHM2, active compounds read low 0.993 | S. cerevisiae deletion strains, locus YLR102C, strain apc9, active compounds read low 0.988 | S. cerevisiae deletion strains, locus YLR113W, strain HOG1, active compounds read low 0.967 | S. cerevisiae deletion strains, locus YLR221C, strain rsa3, active compounds read low 0.979 | S. cerevisiae deletion strains, locus YLR258W, strain gsy2, active compounds read low 0.996 | S. cerevisiae deletion strains, locus YLR262C, strain YPT6 (second series), active compounds read low 0.974 | S. cerevisiae deletion strains, locus YLR262C, strain YPT6, active compounds read low 1.04 | S. cerevisiae deletion strains, locus YLR268W, strain sec22, active compounds read low 0.969 | S. cerevisiae deletion strains, locus YLR320W, strain mms22, active compounds read low 1.01 | S. cerevisiae deletion strains, locus YLR330W, strain CHS5, active compounds read low 0.995 | S. cerevisiae deletion strains, locus YLR342W, strain FKS1 (second series), active compounds read low 0.968 | S. cerevisiae deletion strains, locus YLR342W, strain FKS1, active compounds read low 1.01 | S. cerevisiae deletion strains, locus YLR357W, strain rsc2, active compounds read low 0.983 | S. cerevisiae deletion strains, locus YLR370C, strain arc18, active compounds read low 1 | S. cerevisiae deletion strains, locus YLR371W, strain rom2, active compounds read low 0.963 | S. cerevisiae deletion strains, locus YLR384C, strain iki3, active compounds read low 0.998 | S. cerevisiae deletion strains, locus YLR418C, strain cdc73, active compounds read low 0.948 | S. cerevisiae deletion strains, locus YML016C, strain PPZ1, active compounds read low 0.994 | S. cerevisiae deletion strains, locus YML032C, strain rad52, active compounds read low 0.988 | S. cerevisiae deletion strains, locus YML120C, strain ndi1, active compounds read low 0.985 | S. cerevisiae deletion strains, locus YML124C, strain tub3, active compounds read low 0.994 | S. cerevisiae deletion strains, locus YMR058W, strain fet3, active compounds read low 1 | S. cerevisiae deletion strains, locus YMR078C, strain ctf18, active compounds read low 0.973 | S. cerevisiae deletion strains, locus YMR125W, strain sto1, active compounds read low 0.994 | S. cerevisiae deletion strains, locus YMR129W, active compounds read low 1 | S. cerevisiae deletion strains, locus YMR205C, strain PFK2, active compounds read low 0.994 | S. cerevisiae deletion strains, locus YMR223W, strain ubp8, active compounds read low 0.953 | S. cerevisiae deletion strains, locus YMR231W, strain pep5, active compounds read low 0.999 | S. cerevisiae deletion strains, locus YMR263W, strain SAP30, active compounds read low 0.997 | S. cerevisiae deletion strains, locus YMR307W, strain GAS1, active compounds read low 0.95 | S. cerevisiae deletion strains, locus YNL067W, strain RPL9B, active compounds read low 1 | S. cerevisiae deletion strains, locus YNL071W, strain lat1, active compounds read low 1.02 | S. cerevisiae deletion strains, locus YNL183C, strain NPR1, active compounds read low 0.963 | S. cerevisiae deletion strains, locus YNL209W, strain ssb2, active compounds read low 0.991 | S. cerevisiae deletion strains, locus YNL233W, strain BNI4, active compounds read low 0.987 | S. cerevisiae deletion strains, locus YNL248C, strain rpa49, active compounds read low 0.995 | S. cerevisiae deletion strains, locus YNL250W, strain rad50, active compounds read low 0.967 | S. cerevisiae deletion strains, locus YNL271C, strain bni1, active compounds read low 0.964 | S. cerevisiae deletion strains, locus YNL298W, strain CLA4, active compounds read low 0.966 | S. cerevisiae deletion strains, locus YNL307C, strain MCK1, active compounds read low 0.979 | S. cerevisiae deletion strains, locus YNL322C, strain KRE1 (second series), active compounds read low 0.991 | S. cerevisiae deletion strains, locus YNR049C, strain mso1, active compounds read low 1 | S. cerevisiae deletion strains, locus YNR052C, strain pop2, active compounds read low 0.963 | S. cerevisiae deletion strains, locus YOL006C, strain TOP1, active compounds read low 0.878 | S. cerevisiae deletion strains, locus YOL012C, strain htz1 1.03 | S. cerevisiae deletion strains, locus YOL147C, strain pex11, active compounds read low 0.983 | S. cerevisiae deletion strains, locus YOR001W, strain rrp6, active compounds read low 1.02 | S. cerevisiae deletion strains, locus YOR061W, strain CKA2, active compounds read low 0.996 | S. cerevisiae deletion strains, locus YOR069W, strain VPS5, active compounds read low 0.99 | S. cerevisiae deletion strains, locus YOR070C, strain gyp1, active compounds read low 1 | S. cerevisiae deletion strains, locus YOR080W, strain dia2, active compounds read low 1.01 | S. cerevisiae deletion strains, locus YOR083W, strain WHI5, active compounds read low 0.981 | S. cerevisiae deletion strains, locus YOR106W, strain vam3, active compounds read low 0.976 | S. cerevisiae deletion strains, locus YOR136W, strain idh2, active compounds read low 0.991 | S. cerevisiae deletion strains, locus YOR144C, strain elg1, active compounds read low 0.984 | S. cerevisiae deletion strains, locus YOR184W, strain ser1, active compounds read low 0.977 | S. cerevisiae deletion strains, locus YOR231W, strain MKK1, active compounds read low 1.01 | S. cerevisiae deletion strains, locus YOR265W, strain rbl2, active compounds read low 1 | S. cerevisiae deletion strains, locus YOR270C, strain vph1, active compounds read low 1.02 | S. cerevisiae deletion strains, locus YOR290C, strain snf2, active compounds read low 0.958 | S. cerevisiae deletion strains, locus YOR316C, strain cot1, active compounds read low 0.986 | S. cerevisiae deletion strains, locus YPL051W, strain arl3, active compounds read low 0.976 | S. cerevisiae deletion strains, locus YPL078C, strain atp4, active compounds read low 0.989 | S. cerevisiae deletion strains, locus YPL106C, strain sse1, active compounds read low 0.959 | S. cerevisiae deletion strains, locus YPL240C, strain hsp82, active compounds read low 1.01 | S. cerevisiae deletion strains, locus YPL241C, strain CIN2, active compounds read low 1 | S. cerevisiae deletion strains, locus YPL256C, strain CLN2, active compounds read low 0.992 | S. cerevisiae deletion strains, locus YPR119W, strain clb2, active compounds read low 0.982 | S. cerevisiae deletion strains, locus YPR141C, strain kar3, active compounds read low 0.975 | S. cerevisiae deletion strains, locus YPR163C, strain tif3, active compounds read low 0.986 | S. cerevisiae deletion strains, locus YPR167C, strain met16, active compounds read low 0.993 | S. cerevisiae deletion strains, strain wtn01, active compounds read low 0.971 | S. cerevisiae strains, strain wild type, active compounds read low 1.01
